This passage reports inhibition results from PubChem BioAssay AID1422 (Emory University Molecular Libraries Screening Center, 2008).

Where “and” joins values, the source holds several entries; their conditions need not be identical. Equal values may be shown once. In all, about 260,000 compounds went through this assay and about 1,300 (0.5%) were called active.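 How the source made its calls: active means percent inhibition above 40 after rounding to a whole number; inactive means the rest.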 This excerpt belongs to a sample that is enriched for actives. Some structures have more than one record in an assay (separate samples or runs), and their calls can disagree.

Prostaglandin E2 receptor EP2 subtype (Homo sapiens), sequence (P43116 whole entry, looked up): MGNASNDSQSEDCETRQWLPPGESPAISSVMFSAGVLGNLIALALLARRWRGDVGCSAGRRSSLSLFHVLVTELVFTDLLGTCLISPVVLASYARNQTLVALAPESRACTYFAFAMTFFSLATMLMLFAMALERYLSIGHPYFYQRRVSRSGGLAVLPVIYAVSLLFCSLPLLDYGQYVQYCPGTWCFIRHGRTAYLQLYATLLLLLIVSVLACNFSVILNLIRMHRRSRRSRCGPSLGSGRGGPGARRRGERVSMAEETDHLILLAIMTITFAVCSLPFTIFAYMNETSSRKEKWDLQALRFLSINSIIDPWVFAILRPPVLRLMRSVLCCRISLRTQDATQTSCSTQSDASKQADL

This assay concerns the target Prostaglandin E2 receptor EP2 subtype (Homo sapiens) (UniProt P43116). Nature of the assay: blockers of PGE2-driven EP2 cAMP signalling – TR-FRET cAMP, C6 glioma cells, primary screen (AID 1422).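 Further: rat C6 glioma host cells with rolipram phosphodiesterase inhibitor present; the protocol text gives 20 µM as final concentration.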 The following applies: C6 glioma cells expressing human EP2, cAMP TR-FRET; at 25 µM; stronger effect = higher value; cells stimulated with saturating PGE2. Background: In TR-FRET formats the signal depends on donor and acceptor labels being close together.
Broadly, the inhibition is the drop in the measured response relative to a control, in per cent. As for `CCc1ccc2nc3sc(C(=O)Nc4nnc(CC)s4)c(N)c3cc2c1`, the inhibition is 90.2% (active) and 26.4% (inactive).

With `COc1ccc(C(c2nnnn2C(C)(C)C)N2CCN(c3ccc(OC)cc3)CC2)cc1` (stereo unspecified), the inhibition is 10.7% (inactive). The value for `O=C1C=C(c2ccc(Cl)cc2)C(=O)N1Nc1ccccc1` was 134% (active). The figure for `Cc1cccc(NC(=S)N(Cc2cc3ccc(C)c(C)c3[nH]c2=O)CC2CCCO2)c1` (stereo unspecified) is 8.93% (inactive); for `CCCC(=O)C1CCN(Cc2ccccc2)CC1` it is 13% (inactive); for `CC(C)n1c(SCC(=O)N(Cc2ccccc2)C(C)(C)C)nc2c1c(=O)n(C)c(=O)n2C` it is 9.83% (inactive). The figure for `CCOC(=O)c1c(-c2ccc(C)cc2C)csc1NC(=O)CSc1nnnn1C` is 44.2% (active).

On to `CCOc1ccc2nc(SCC(=O)OC(C)C)c(C#N)cc2c1`, for which the inhibition was 10.9% (inactive). The figure for `COc1ccc2nc(Nc3nc(-c4cc5ccccc5oc4=O)cs3)sc2c1` is 6.47% (inactive); for `Cc1cc2cc3c(cc2n2c(SCC(=O)Nc4ccc(Cl)cc4)nnc12)OCCO3` it is 19.1% (inactive). The value for `COC(=O)/C=C\C(=O)Nc1cccc([N+](=O)[O-])c1` was 113% (active). As for `CCOC(=O)N1CCN(C(=O)COc2ccc(Cl)cc2C)CC1`, the inhibition was 12.7% (inactive). The value for `CCCN1C(=O)/C(=C/N(C(C)=O)c2ccccc2)SC1=S` was 12.5% (inactive); that for `CC(C)C(NC(=O)OCc1ccccc1)C(=O)OCC(=O)N1C(C)CCCC1C` (stereo unspecified) was 12.2% (inactive); that for `CN(C)CCCNC(=O)C(=O)Nc1ccc2c(c1)OCO2` was 13.4% (inactive). The figure for `CC(C)(C)NCC[C@@H](O)c1cc(C(F)(F)F)nc2c(C(F)(F)F)cccc12` is 48.9% (active); for `CC(NC(=O)Nc1ccccc1)C(c1cccs1)N1CCN(c2ccccc2)CC1` (stereo unspecified) it is 6.9% (inactive). The figure for `COc1ccc(CN(Cc2cccnc2)C2CC(C)(C)NC(C)(C)C2)cc1OC` is 9.23% (inactive); for `COc1ccc(N(CC(=O)N2CCN(c3ccc(F)cc3)CC2)S(C)(=O)=O)cc1` it is 6.08% (inactive); for `CS(=O)(=O)c1ccc(Cl)c(NC(=O)Nc2ccccc2)c1` it is 6.72% (inactive).

Regarding `CC(C)(C)c1cnnn1-c1ccc(S(N)(=O)=O)cc1`, the inhibition was 3.83% (inactive).

Take `COc1ccccc1/C=N\Nc1cc(C)nc(-n2nc(C)cc2C)n1`: the inhibition was 3.92% (inactive). The value for `COc1ccc2cc(CN(C(=O)Nc3ccc(F)cc3)C3CCCC3)c(=O)[nH]c2c1` was 8.38% (inactive); that for `c1ccc2sc(NN=C3CCCC3)nc2c1` was 1.63% (inactive). The figure for `NC(N)=N/N=C/c1ccc(OCc2ccc(Cl)cc2Cl)cc1` is 97.3% (active); for `COc1ccc2[nH]c(=S)cc(C)c2c1` it is 7.37% (inactive).

For the compound `Cc1ccc(SCCC(=O)Nc2cc(C)on2)cc1`, the inhibition was 1.47% (inactive). With `CCOc1ccc(NC(=S)N(CCO)Cc2cc3c(C)cc(C)cc3[nH]c2=O)cc1`, the inhibition is 6.48% (inactive).

On to `CCOC(=O)CNC(=O)CSc1nnnn1-c1cc(C)ccc1C`, for which the inhibition is -1.57% (inactive).

On to `COCCn1c(N2CCCC2)nc2c1c(=O)n(C)c(=O)n2C`, for which the inhibition is 7.42% (inactive). The value for `COc1cc(C=C2C(=O)OC3(CCCC3)OC2=O)ccc1OCc1ccccc1F` was 13.4% (inactive); that for `O=C(O)c1nn(-c2ccc(Cl)cc2)c2c1C(=O)c1ccccc1C2=O` was 42.4% (active); that for `COC(=O)c1ccc(-n2nnnc2SCC(=O)NCc2cccs2)cc1` was 10.1% (inactive). The figure for `Cc1cccc2cc(CN(Cc3cccs3)Cc3nnnn3C3CCCCC3)c(=O)[nH]c12` is 2.93% (inactive). `CCn1c(C)cc2cc(NC(=O)CCCn3nc(C)cc3C)ccc21`: the inhibition is 6.1% (inactive). The figure for `COc1ccc(C(c2nnnn2CC2CCCO2)N2CCN(C3CCCCC3)CC2)cc1` (stereo unspecified) is 1.12% (inactive); for `CC1(C)CC2CC(C)(CN2C(=O)c2ccc(Cl)cc2)C1` (stereo unspecified) it is 13.4% (inactive); for `CCOc1ccccc1NC(=O)CSc1nnnn1-c1ccc(F)cc1` it is 10.9% (inactive). The figure for `CCCc1[nH]nc2c1C(c1ccc(Br)s1)C(C#N)=C(N)O2` (stereo unspecified) is 51.9% (active). With `COCCNS(=O)(=O)c1ccc2[nH]c(=O)[nH]c2c1`, the inhibition is 9.6% (inactive). The figure for `O=C(Nc1ccccc1Cl)c1ccc2nsnc2c1` is 5.72% (inactive); for `Cc1ccc2c(c1)C1CN(C)CCC1N2C(=O)c1ccccc1NS(=O)(=O)c1ccc(F)cc1C` (stereo unspecified) it is 8.83% (inactive); for `CC(Nc1nc(N2CCOCC2)nc2ccccc12)c1ccccc1` (stereo unspecified) it is 7.73% (inactive). Regarding `O=C(c1ccncc1)c1ccc([N+](=O)[O-])cc1`, the inhibition is 8.78% (inactive).

Turning to `CC1CCCCN1C(=O)CSc1nc(-c2ccccc2)cc(C(F)(F)F)n1` (stereo unspecified), the inhibition is 12.9% (inactive). The value for `COc1nc(C)c(CC(=O)NC2(c3cccc(F)c3)CCCC2)c(OC)n1` was 13.3% (inactive). The value for `Nc1nc(SCc2ccc([N+](=O)[O-])cc2)c2ncn(C3OC(CO)C(O)C3O)c2n1` (stereo unspecified) was 9.89% (inactive); that for `CC(=O)Nc1ccc(-c2csc(NC(=O)Nc3ccccc3)n2)cc1` was 55% (active); that for `O=C1c2cccc3cccc(c23)C(=O)N1c1ccc(N2C(=O)c3cccc4cccc(c34)C2=O)cc1` was 9.96% (inactive). The figure for `COC(=O)c1c(NC(=O)c2cccc(C)c2)sc(C(=O)Nc2cccc(OC)c2)c1C` is 7.04% (inactive); for `C=C(C)Cn1c(N2CCC(C)CC2)nc2c1c(=O)[nH]c(=O)n2C` it is 10.2% (inactive).

With `COc1ccc(C2=NNC(c3cccnc3)=Nc3ccc(Br)cc32)cc1OC`, the inhibition is 6.87% (inactive). The figure for `CC(C)(C)C1=NN(CC(=O)NCc2ccncc2)C(=O)c2cc3ccccc3n2C1` is 4.49% (inactive); for `O=C(/C=C/c1ccc(Cl)c([N+](=O)[O-])c1)c1cccnc1` it is 43.7% (active); for `CCOc1ccc2nc(NC(=O)c3ccc(NC(C)=O)cc3)sc2c1` it is 11.4% (inactive). The value for `CC(=O)Nc1ccc(S(=O)(=O)N2CC=C[C@@H]2C(=O)NCCc2ccccc2)cc1` was 8.27% (inactive); that for `CCCC(NC(=O)c1csc(C(C)=O)c1)c1ccc2c(c1)OCCO2` (stereo unspecified) was 9.91% (inactive). The value for `Cc1cc(C)cc(NC(=O)CSc2nc3c(c(=O)n(C)c(=O)n3C)n2C(C)C)c1` was 5.34% (inactive); that for `Cc1cccc(N(CC(=O)NC2CCCC2)C(=O)c2snc(C(=O)NC3CCCCC3)c2N)c1C` was 13.6% (inactive).

For `Cc1cc2ccccc2n1CCC(=O)O`, the inhibition was 7.85% (inactive). The figure for `O=C(O)C1CCN(C(=O)OCc2ccccc2)CC1` is 7.11% (inactive); for `Cc1ccc2c(c1)C1CN(C)CCC1N2C(=S)Nc1ccc(Cl)cc1Cl` (stereo unspecified) it is 15.3% (inactive); for `CC(NC(=O)C1CCN(c2nc3ccccc3n2C)CC1)c1ccccc1` (stereo unspecified) it is 7.13% (inactive). The figure for `O=C(O)c1c(Br)c(Br)c(Br)c(Br)c1C1c2ccc(O)cc2Oc2cc(O)ccc21` is 46.5% (active); for `O=C(CSc1nnc(-c2ccccc2)o1)N1CCOCC1` it is 8.71% (inactive); for `CCc1ccc2nc3sc(C(=O)OC)c(N)c3cc2c1` it is 11.6% (inactive). The value for `Cc1[nH]c2ccc(-c3nnc(SCCC#N)n3C)cc2c1C` was 10.1% (inactive); that for `Cc1nn(C)cc1S(=O)(=O)N(Cc1ccncc1)C1CC1` was 7.77% (inactive); that for `CCc1c(-c2ccccc2)nc(N)c(C#N)c1-c1cccs1` was 5.93% (inactive).

On to `C[N+]1(CCN=C=NC2CCCCC2)CCOCC1`, for which the inhibition was 42.8% (active).

Take `O=C(O)[C@@H]1CS[C@]2(CCCN(Cc3ccccc3)C2)N1`: the inhibition was 46.7% (active). Take `Cc1cccc2cc(CN(Cc3cccs3)C(=O)Nc3ccc(Cl)cc3)c(=O)[nH]c12`: the inhibition is 6.58% (inactive). In the case of `Cc1nc(NC(=O)CSc2nnc3c(C)cc4cc5c(cc4n23)OCCO5)sc1C`, the inhibition is 40.1% (active). The value for `Cc1cc(C)c2[nH]c(C)c(CN(C)Cc3ccccc3)c(=O)c2c1` was 12% (inactive). Regarding `CC1CCc2c(sc3ncn4c(SCC(=O)N5CCc6ccccc65)nnc4c23)C1` (stereo unspecified), the inhibition was 16.8% (inactive). The value for `Cc1ccc(C)c2nc(SCC(=O)Nc3ccccc3-c3ccccc3)c(C#N)cc12` was 13.9% (inactive). The value for `Cc1sc2nc(C(C)C)nc(SCC(=O)NCc3ccccc3)c2c1C` was 4.54% (inactive). As for `COc1ccc2[nH]c(=O)c(CN(Cc3cccnc3)S(=O)(=O)c3ccccc3F)cc2c1`, the inhibition was 45.8% (active). Regarding `CCOC(=O)c1cc(-c2ccc(Cl)s2)nc2c1c(C)nn2C`, the inhibition is 41.6% (active). For the compound `Cc1nnc(NC(=O)CN2CCN(C3CCCCC3)CC2)s1`, the inhibition is 13.3% (inactive). For the compound `O=c1[nH]c2cc3c(cc2cc1CN(Cc1cccnc1)S(=O)(=O)c1ccc(Cl)cc1)OCCO3`, the inhibition is 19.4% (inactive). The figure for `COc1ccc2c(c1)N(C)/C(=c1\s/c(=C3\SC(=S)N(C)C3=O)n(C)c1=O)S2` is 17.4% (inactive); for `COc1ccccc1NC(=O)CSc1ncnc2sc3c(c12)CCC(C)C3` (stereo unspecified) it is 15.3% (inactive); for `CCC(CN1CCC(C)CC1)NC(=O)Cc1c(C)nc(OC)nc1OC` (stereo unspecified) it is 0.46% (inactive). The value for `COc1ccccc1CSc1ncc(-c2ccc([N+](=O)[O-])cc2)[nH]1` was 85.8% (active); that for `Cc1ccc(NC(=S)NC(=O)/C=C/c2ccc(Cl)cc2)cc1` was 5.92% (inactive); that for `COc1ccc(Cc2nnc(NC(=O)Cc3ccc(Cl)cc3)s2)cc1OC` was 9.47% (inactive). The figure for `O=C(CN1CCC(n2nnc3cc(F)ccc32)CC1)Nc1cccc(F)c1` is 10.2% (inactive). With `COC(=O)c1ccccc1NC(=O)CSc1nnnn1C`, the inhibition is 9.91% (inactive) and 10.9% (inactive). The figure for `CCCN1/C(=C/c2ccc3ccccc3[n+]2CC)Sc2cc(NC(C)=O)ccc21` is 13.2% (inactive); for `COc1ccc2[nH]c(=O)c(CN(Cc3ccco3)S(=O)(=O)c3c(C)ccc4nsnc34)cc2c1` it is 46.1% (active).
